Measured values published in ChEMBL document CHEMBL1961873, “Compounds: GSK PKIS; Assays: Nanosyn kinase panel” (2012).

Key:
[1] = molecular target: Protein kinase C gamma type (Homo sapiens) (UniProt P05129); settings: at 1 µM;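 also: each value is an averaged percent inhibition of the enzyme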
[2] = molecular target: T1, Protein kinase C iota type (Homo sapiens) (UniProt P41743); settings: at 0.1 µM
T1 sequence (whole entry): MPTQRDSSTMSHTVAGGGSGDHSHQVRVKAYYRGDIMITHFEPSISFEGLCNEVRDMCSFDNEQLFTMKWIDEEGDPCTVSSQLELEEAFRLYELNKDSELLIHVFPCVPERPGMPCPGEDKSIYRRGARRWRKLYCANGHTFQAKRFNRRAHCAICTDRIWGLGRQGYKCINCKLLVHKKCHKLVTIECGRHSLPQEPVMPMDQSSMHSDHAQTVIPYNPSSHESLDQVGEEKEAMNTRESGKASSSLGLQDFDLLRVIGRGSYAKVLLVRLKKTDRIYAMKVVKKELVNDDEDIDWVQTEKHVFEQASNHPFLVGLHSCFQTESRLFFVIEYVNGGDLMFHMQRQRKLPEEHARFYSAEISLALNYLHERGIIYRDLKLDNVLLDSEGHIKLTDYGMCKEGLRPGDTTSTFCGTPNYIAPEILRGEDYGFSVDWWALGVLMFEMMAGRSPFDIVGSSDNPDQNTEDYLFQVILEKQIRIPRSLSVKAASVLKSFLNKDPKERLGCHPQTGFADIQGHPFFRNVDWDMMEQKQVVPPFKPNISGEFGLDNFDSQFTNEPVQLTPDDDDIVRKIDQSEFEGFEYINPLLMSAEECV

[3] = molecular target: T1, Protein kinase C iota type (Homo sapiens); settings: at 1 µM
[4] = molecular target: Protein kinase C theta type (Homo sapiens) (UniProt Q04759); settings: at 0.1 µM
[5] = molecular target: Protein kinase C theta type (Homo sapiens) (UniProt Q04759); settings: at 1 µM
[6] = molecular target: Protein kinase C beta type (Homo sapiens) (UniProt P05771); settings: at 0.1 µM
[7] = molecular target: Protein kinase C beta type (Homo sapiens) (UniProt P05771); settings: at 1 µM
[8] = molecular target: T2, Serine/threonine-protein kinase D1 (Homo sapiens) (UniProt Q15139); settings: at 0.1 µM
T2 sequence (whole entry): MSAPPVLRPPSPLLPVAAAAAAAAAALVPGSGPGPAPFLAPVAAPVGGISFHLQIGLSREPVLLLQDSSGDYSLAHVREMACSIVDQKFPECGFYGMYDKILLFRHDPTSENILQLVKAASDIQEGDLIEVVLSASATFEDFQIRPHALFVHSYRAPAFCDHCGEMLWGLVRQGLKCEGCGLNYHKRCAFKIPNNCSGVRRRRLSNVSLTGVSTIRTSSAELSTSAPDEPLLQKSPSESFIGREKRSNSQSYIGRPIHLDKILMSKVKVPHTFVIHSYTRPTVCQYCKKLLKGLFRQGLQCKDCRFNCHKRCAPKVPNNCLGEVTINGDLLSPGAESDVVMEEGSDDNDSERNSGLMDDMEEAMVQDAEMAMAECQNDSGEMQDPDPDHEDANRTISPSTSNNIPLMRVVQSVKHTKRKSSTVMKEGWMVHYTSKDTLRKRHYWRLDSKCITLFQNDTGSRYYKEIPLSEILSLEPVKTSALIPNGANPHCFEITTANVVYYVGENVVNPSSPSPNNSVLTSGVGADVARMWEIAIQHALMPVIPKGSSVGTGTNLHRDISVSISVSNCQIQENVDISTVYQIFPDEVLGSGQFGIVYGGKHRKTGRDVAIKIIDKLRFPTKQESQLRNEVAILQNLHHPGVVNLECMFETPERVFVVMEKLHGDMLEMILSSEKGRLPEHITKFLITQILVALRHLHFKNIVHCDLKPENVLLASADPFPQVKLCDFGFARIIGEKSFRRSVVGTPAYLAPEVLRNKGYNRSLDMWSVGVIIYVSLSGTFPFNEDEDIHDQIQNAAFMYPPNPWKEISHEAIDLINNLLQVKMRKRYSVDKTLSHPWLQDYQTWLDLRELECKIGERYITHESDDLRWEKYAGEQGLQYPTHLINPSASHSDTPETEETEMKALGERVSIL

[9] = molecular target: T2, Serine/threonine-protein kinase D1 (Homo sapiens); settings: at 1 µM
[10] = molecular target: T3, Serine/threonine-protein kinase D2 (Homo sapiens) (UniProt Q9BZL6); settings: at 0.1 µM
T3 sequence (whole entry): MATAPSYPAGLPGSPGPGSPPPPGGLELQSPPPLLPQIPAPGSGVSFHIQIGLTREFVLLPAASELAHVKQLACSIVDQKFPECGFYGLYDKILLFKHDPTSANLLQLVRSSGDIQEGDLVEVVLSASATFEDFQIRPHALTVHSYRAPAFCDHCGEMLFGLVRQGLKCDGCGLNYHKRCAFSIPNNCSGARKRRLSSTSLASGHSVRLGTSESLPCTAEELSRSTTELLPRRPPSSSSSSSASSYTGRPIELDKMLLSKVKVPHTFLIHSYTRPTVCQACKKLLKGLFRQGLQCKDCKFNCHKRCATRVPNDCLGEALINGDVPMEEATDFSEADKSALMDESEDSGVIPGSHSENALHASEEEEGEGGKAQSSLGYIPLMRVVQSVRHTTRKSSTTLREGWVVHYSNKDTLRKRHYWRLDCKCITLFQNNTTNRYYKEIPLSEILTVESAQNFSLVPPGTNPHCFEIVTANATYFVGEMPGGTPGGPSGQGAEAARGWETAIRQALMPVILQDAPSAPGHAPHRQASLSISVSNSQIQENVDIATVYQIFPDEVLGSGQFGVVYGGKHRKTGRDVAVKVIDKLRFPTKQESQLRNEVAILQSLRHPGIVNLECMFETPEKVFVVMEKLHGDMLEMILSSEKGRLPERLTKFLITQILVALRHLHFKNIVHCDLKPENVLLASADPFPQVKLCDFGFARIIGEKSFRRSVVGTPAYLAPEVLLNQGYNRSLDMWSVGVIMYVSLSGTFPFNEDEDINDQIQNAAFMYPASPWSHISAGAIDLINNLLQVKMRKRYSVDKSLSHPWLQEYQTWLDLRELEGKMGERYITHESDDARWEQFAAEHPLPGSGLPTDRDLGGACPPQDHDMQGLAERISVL

[11] = molecular target: T3, Serine/threonine-protein kinase D2 (Homo sapiens); settings: at 1 µM
[12] = molecular target: T4, Serine/threonine-protein kinase D3 (Homo sapiens) (UniProt O94806); settings: at 0.1 µM
T4 sequence (whole entry): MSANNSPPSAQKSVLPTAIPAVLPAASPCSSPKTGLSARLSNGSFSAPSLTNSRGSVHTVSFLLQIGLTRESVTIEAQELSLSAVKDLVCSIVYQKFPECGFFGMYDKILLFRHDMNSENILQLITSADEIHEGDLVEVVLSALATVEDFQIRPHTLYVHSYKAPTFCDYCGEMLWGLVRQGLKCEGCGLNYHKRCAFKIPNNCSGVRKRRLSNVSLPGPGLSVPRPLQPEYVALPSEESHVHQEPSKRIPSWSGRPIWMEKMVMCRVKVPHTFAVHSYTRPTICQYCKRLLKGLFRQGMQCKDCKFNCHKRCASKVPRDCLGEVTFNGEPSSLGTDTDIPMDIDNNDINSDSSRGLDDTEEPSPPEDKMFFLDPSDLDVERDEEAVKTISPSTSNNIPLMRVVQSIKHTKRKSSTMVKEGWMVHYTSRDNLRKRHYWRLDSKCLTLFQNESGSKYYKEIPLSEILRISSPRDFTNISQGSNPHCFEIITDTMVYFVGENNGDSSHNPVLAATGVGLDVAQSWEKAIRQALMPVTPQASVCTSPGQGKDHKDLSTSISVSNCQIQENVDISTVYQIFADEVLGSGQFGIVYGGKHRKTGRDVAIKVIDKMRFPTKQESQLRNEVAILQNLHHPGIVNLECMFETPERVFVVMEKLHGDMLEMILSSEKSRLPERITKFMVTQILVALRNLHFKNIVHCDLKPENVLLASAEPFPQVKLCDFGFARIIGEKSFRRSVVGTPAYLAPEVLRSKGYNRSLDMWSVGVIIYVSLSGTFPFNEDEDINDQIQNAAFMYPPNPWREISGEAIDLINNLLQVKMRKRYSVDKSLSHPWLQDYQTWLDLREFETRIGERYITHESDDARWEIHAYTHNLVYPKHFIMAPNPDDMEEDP

[13] = molecular target: T4, Serine/threonine-protein kinase D3 (Homo sapiens); settings: at 1 µM
[14] = molecular target: T5, cGMP-dependent protein kinase 1 (Homo sapiens) (UniProt Q13976); settings: at 0.1 µM
T5 sequence (whole entry): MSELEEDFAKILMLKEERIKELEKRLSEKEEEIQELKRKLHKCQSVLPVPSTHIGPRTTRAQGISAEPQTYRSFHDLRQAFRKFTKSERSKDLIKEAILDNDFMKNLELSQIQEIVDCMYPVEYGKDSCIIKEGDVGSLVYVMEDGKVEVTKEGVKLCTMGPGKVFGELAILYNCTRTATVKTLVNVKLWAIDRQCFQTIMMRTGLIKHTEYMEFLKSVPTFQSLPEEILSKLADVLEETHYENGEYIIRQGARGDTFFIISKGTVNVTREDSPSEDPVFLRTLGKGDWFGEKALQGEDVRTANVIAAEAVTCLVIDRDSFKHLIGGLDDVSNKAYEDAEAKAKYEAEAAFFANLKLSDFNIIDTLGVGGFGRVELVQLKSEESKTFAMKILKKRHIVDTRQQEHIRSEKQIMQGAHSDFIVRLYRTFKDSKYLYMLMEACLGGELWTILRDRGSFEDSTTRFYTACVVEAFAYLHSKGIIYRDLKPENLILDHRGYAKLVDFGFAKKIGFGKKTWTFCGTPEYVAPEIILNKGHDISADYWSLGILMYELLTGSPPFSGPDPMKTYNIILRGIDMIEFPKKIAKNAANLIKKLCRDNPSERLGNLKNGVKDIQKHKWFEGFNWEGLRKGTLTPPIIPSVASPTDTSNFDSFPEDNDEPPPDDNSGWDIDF

[15] = molecular target: T5, cGMP-dependent protein kinase 1 (Homo sapiens); settings: at 1 µM
[16] = molecular target: T6, cGMP-dependent protein kinase 2 (Homo sapiens) (UniProt Q13237); settings: at 0.1 µM
T6 sequence (whole entry): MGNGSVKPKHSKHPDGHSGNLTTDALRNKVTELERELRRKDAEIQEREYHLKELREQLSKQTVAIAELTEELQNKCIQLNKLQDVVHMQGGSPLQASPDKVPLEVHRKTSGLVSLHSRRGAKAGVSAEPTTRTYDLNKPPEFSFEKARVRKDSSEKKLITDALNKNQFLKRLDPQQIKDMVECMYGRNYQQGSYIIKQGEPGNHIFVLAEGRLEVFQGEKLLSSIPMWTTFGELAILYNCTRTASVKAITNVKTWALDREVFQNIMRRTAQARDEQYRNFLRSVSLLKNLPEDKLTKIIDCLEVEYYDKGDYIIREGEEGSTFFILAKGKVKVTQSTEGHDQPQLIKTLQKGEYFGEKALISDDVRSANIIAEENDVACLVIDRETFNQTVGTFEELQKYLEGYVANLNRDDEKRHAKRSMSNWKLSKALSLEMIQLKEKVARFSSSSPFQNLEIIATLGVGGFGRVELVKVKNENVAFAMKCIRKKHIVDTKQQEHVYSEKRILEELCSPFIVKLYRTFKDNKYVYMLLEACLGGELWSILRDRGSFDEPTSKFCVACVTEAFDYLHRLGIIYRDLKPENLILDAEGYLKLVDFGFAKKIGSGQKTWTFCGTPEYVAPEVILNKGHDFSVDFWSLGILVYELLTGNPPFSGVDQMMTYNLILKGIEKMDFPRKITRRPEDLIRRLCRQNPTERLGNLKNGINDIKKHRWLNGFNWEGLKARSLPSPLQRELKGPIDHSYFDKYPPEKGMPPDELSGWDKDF

[17] = molecular target: T6, cGMP-dependent protein kinase 2 (Homo sapiens); settings: at 1 µM
[18] = molecular target: T7, cAMP-dependent protein kinase catalytic subunit PRKX (Homo sapiens) (UniProt P51817); settings: at 0.1 µM
T7 sequence (whole entry): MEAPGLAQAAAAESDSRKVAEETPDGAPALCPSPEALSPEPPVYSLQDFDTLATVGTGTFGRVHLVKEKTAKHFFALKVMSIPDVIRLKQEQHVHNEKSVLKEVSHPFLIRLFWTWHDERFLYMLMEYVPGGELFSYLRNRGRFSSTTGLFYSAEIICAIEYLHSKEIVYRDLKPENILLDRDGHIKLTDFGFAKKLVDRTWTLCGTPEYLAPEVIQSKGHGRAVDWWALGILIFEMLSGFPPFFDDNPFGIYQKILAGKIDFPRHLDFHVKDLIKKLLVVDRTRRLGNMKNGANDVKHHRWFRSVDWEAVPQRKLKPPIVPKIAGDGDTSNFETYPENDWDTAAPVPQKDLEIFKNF

[19] = molecular target: T7, cAMP-dependent protein kinase catalytic subunit PRKX (Homo sapiens); settings: at 1 µM
[20] = molecular target: Rho-associated protein kinase 1 (Homo sapiens) (UniProt Q13464); settings: at 0.1 µM;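 also: values are mean percent inhibition of ROCK1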
Rho-associated protein kinase 1 (Homo sapiens), sequence (Q13464 2-1354 limits assumed): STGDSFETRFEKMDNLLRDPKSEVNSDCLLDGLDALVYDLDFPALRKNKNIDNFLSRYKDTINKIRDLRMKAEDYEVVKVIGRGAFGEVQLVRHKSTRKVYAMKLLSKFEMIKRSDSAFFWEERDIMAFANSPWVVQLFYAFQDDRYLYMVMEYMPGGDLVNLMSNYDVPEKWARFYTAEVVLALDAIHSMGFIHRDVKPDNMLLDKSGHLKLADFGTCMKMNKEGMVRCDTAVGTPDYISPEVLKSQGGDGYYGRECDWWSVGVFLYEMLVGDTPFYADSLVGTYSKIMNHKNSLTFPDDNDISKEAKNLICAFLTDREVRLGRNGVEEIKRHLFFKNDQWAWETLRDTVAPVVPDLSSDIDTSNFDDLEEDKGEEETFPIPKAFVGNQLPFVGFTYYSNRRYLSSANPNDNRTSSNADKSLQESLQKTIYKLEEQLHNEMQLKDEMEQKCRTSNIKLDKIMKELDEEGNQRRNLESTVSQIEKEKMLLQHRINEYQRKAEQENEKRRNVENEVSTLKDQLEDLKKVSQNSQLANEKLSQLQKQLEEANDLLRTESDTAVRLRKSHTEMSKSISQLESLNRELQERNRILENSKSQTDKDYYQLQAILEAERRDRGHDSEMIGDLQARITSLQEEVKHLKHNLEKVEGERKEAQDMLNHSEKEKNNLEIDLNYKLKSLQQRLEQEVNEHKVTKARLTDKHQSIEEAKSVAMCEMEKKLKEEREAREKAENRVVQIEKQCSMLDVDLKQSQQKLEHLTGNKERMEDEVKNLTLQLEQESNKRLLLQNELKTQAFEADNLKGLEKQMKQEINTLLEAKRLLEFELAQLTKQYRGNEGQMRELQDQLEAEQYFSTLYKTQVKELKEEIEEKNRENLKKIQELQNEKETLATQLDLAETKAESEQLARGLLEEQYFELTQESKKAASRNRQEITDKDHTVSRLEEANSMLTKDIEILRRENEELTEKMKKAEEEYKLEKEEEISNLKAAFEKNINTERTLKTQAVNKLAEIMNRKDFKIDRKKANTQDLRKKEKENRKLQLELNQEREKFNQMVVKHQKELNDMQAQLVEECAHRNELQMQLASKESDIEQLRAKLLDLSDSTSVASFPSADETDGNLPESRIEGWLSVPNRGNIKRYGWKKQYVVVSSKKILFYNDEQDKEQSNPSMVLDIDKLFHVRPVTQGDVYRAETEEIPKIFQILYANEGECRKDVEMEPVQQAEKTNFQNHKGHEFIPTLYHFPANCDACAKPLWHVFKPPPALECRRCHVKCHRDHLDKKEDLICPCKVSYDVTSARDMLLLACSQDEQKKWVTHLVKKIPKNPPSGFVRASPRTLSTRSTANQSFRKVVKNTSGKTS

Protein kinase C theta type (Homo sapiens), sequence (Q04759 whole entry, looked up): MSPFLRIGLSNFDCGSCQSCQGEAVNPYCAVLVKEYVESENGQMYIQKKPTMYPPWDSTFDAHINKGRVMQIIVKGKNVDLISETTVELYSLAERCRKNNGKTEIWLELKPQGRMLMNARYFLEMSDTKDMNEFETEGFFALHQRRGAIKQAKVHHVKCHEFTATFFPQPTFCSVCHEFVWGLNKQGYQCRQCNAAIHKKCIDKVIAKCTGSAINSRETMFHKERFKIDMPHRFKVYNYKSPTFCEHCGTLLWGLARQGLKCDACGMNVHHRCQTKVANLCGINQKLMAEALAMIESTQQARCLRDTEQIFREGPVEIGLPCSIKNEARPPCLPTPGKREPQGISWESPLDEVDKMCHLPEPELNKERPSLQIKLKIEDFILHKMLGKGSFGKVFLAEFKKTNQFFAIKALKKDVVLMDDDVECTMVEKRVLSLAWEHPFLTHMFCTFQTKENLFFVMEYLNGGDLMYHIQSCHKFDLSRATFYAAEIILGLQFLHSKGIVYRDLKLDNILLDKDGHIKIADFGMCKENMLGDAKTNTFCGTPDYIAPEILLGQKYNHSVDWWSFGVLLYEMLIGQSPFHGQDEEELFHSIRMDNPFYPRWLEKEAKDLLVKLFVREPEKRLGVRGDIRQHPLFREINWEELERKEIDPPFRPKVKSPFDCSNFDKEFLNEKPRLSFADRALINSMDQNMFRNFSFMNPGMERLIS
Protein kinase C beta type (Homo sapiens), sequence (P05771 2-671 limits assumed): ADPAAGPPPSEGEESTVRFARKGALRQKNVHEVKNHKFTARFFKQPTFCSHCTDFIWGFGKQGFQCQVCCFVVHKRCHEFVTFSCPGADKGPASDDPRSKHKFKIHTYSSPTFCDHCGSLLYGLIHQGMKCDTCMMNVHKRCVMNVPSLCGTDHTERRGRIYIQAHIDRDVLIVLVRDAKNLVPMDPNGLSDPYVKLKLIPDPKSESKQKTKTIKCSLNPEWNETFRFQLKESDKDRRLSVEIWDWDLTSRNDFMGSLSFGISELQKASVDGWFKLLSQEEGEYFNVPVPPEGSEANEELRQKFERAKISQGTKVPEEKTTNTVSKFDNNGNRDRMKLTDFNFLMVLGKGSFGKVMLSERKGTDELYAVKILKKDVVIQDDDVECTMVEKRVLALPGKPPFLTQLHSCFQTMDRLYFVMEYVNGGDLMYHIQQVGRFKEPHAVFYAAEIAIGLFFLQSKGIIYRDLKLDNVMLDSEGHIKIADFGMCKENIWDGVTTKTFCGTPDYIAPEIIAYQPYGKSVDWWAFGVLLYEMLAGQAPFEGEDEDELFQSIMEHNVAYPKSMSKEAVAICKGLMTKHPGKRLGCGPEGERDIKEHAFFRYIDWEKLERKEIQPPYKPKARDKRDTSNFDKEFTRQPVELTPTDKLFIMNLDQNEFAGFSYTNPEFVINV

Compound	inhibition [1]	inhibition [2]	inhibition [3]	inhibition [4]	inhibition [5]	inhibition [6]	inhibition [7]	inhibition [8]	inhibition [9]	inhibition [10]	inhibition [11]	inhibition [12]	inhibition [13]	inhibition [14]	inhibition [15]	inhibition [16]	inhibition [17]	inhibition [18]	inhibition [19]	inhibition [20]
NS(=O)(=O)c1ccc(N/N=C2\C(=O)Nc3ccc(Cl)cc32)cc1	4.85%	1.02%	0.75%	2.29%	4.86%	0.92%	1.29%	2.46%	7.47%	3.87%	5.28%	3.58%	5.68%	2.65%	6.01%	3.85%	5.8%	4.2%	7.86%	0.31%
Nc1nccc(-c2c(-c3ccc(F)cc3)nn3cc(C(F)(F)F)ccc23)n1	-0.26%	-0.75%	-1.18%	-0.19%	-0.16%	-0.91%	2.07%	0.77%	3.05%	1.62%	3.04%	0.99%	3.75%	-0.61%	-0.49%	-0.17%	-0.08%	0.72%	-0.61%	-0.4%
O=C1Nc2ccccc2/C1=C/Nc1ccc2[nH]c(=O)[nH]c2c1	4.72%	1.72%	0.7%	2.03%	4.75%	1.79%	2.19%	4.45%	16.5%	5.28%	14%	5.54%	11.7%	1.49%	6.34%	3.41%	13.8%	2.23%	8.47%	0.24%
